tim10-1 inh: growth inhibitors of tim10-1 mutant yeast, primary screen, luminescence, uHTS; S. cerevisiae tim10-1 ts strain growth, BacTiter-Glo, 24 h; inhibition, % at 20 µM; 330,000 compounds, 2.2% hits; AID 463190, 2010;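 active = inhibition of at least 40%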;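 note: mutant grown at 25 °C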
Mdm2 MdmX PPI: inhibitors of human Mdm2-MdmX association, primary screen, cell-based, luminescence, split luciferase, SaOS-2, uHTS. Protein Mdm4 (Homo sapiens) + E3 ubiquitin-protein ligase Mdm2 (Homo sapiens), …. AID 485346, 2010. SaOS-2 split-luciferase Mdm2/MdmX complementation. 330,000 compounds, 3% hits. inhibition, % at 8 µM;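 active = inhibition of at least 50% at 8 µM in the primary screen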
tim23-1 inh: growth inhibitors of tim23-1 mutant yeast, primary screen, luminescence, uHTS; AID 463212, 2010; S. cerevisiae tim23-1 growth, BacTiter-Glo luminescence, 24 h; 330,000 compounds, 1.3% hits; inhibition, % at 20 µM;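 active = growth inhibition of the mutant yeast at or above 50%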;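 note: temperature-sensitive mutant grown at 25 °C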
TIM10 inh: growth inhibitors of isogenic TIM10 control yeast, primary screen, counter-screen for tim10-1 yeast inhibitor project, luminescence, uHTS; S. cerevisiae TIM10 strain growth, BacTiter-Glo luminescence, 24 h; 330,000 compounds, 1.4% hits; inhibition, % at 10 µM;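 active = inhibition of 40% or more at the single tested concentration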;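 note: wild-type TIM10 isogenic control strain grown at permissive 25 °C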
MPTP inh: mitochondrial permeability transition pore inhibitors, primary screen, biochemical, isolated mouse mitochondria, absorbance; 360,000 compounds, 1.4% hits; Ca2+ swelling absorbance, 30 min; inhibition, % at 10 µM;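 active = inhibition of 50% or more, scaled per plate between neutral and stimulator controls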
tim10-1 conf: growth inhibitors of tim10-1 mutant yeast, confirmation, single concentration, luminescence, S. cerevisiae; shares compounds with tim10-1 inh; S. cerevisiae tim10-1 ts strain growth, BacTiter-Glo, 24 h; inhibition, % at 20 µM; 7,400 compounds, 56% hits; AID 463213, 2010;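 active = inhibition of yeast growth at or above a set limit in either of two repeat tests at 20 µM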;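 note: tim10-1 mutant grown at permissive 25 °C to find synthetic lethal compounds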
TIM10 conf: growth inhibitors of wild-type TIM10 yeast, confirmation, counter-screen for tim10-1 synthetic lethality project, single concentration, luminescence, S. cerevisiae | 4,600 compounds, 63% hits | S. cerevisiae tim10 strain growth, BacTiter-Glo luminescence, 24 h | shares compounds with TIM10 inh | inhibition, % at 10 µM;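 active = inhibition of yeast growth at or above a set limit in either of two replicates at 10 µM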; note: this counterscreen used the strain with wild-type TIM10
tim23-1 confirm: tim23-1 mutant yeast growth inhibitors, confirmation, luminescence, single concentration; shares compounds with tim23-1 inh; S. cerevisiae tim23-1 growth, BacTiter-Glo luminescence, 24 h; inhibition, % at 20 µM; 4,400 compounds, 83% hits; AID 463218, 2010;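 active = inhibition above about 39% in either of two replicate wells at 20 µM, limit read from the data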;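 note: temperature-sensitive tim23-1 mutant grown at 25 °C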
Large screens that a line does not name were inactive (follow-up assays come after a bar, where shown). Only some compounds are listed: those with a hit (about 6.3% of all), similar ones and a draw of the others.

COc1ccc(NC(=O)c2ccc([N+](=O)[O-])o2)cc1	tim10-1 inh 64, tim23-1 inh 59, TIM10 inh 41 | tim10-1 conf 45 | TIM10 conf 43 | tim23-1 confirm 58
CCCc1cc(NCCN(C)C)n2c(nc3ccccc32)c1C#N	none
CCC(=O)N1Cc2cc(C(=O)Nc3nccs3)nc(-c3cccc(-c4ccccc4OC)c3)c2[C@H]1CCO	none (no result: tim10-1 inh, Mdm2 MdmX PPI, tim23-1 inh, TIM10 inh)
CCOc1ccc(N2CC(C(=O)Nc3cccc(S(=O)(=O)N4CCOCC4)c3)CC2=O)cc1 (stereo unspecified)	none (no result: tim10-1 inh, Mdm2 MdmX PPI, tim23-1 inh, TIM10 inh)
O=C(Oc1cc(=O)oc2c1c(=O)n1c3c(cccc23)CC1)c1ccc(F)cc1	tim10-1 inh 46, tim23-1 inh 71, TIM10 inh 47 | tim10-1 conf inactive | TIM10 conf inactive | tim23-1 confirm 53
N#C/C(=C\c1ccccc1C(F)(F)F)C(=O)Nc1ccccc1	tim10-1 inh 57, tim23-1 inh 52, TIM10 inh 73 | tim10-1 conf 58 | TIM10 conf 61 | tim23-1 confirm 63
COC(=O)C1=C(C)N(c2cc(C)cc(C)c2)/C(=C/c2ccco2)C1=O	tim10-1 inh 55, tim23-1 inh 54 | tim10-1 conf inactive | tim23-1 confirm 50
Cc1cc(NC(=O)c2csc([C@@H]3O[C@H](CO)[C@H](O)[C@H](O)[C@H]3O)n2)n(C)n1	none (no result: tim10-1 inh, Mdm2 MdmX PPI, tim23-1 inh, TIM10 inh)
COc1cc(/C=C2\SC(c3ccc(C)cc3)=NC2=O)cc(OC)c1O	tim10-1 inh 54, tim23-1 inh 53, TIM10 inh 44 | tim10-1 conf 38 | TIM10 conf 40 | tim23-1 confirm 49
O=C(NC1=NCCS1)c1cc(-c2ccc(F)cc2)nc2ccccc12	tim10-1 inh 50, tim23-1 inh 59, TIM10 inh 51 | tim10-1 conf 51 | TIM10 conf inactive | tim23-1 confirm 60
CCOC(=O)c1c(NC(=O)c2cccs2)sc2c1CCCC2	none
COc1cccc(C(C)(O)c2nc(-c3cccc(C#N)c3)cs2)c1 (stereo unspecified)	none (no result: tim10-1 inh, Mdm2 MdmX PPI, tim23-1 inh, TIM10 inh)
CCCCN1CC(N2CCN(C(=O)c3ccco3)CC2)CS1(=O)=O (stereo unspecified)	none (no result: tim10-1 inh, Mdm2 MdmX PPI, tim23-1 inh, TIM10 inh)
COc1ccc(-c2cc(-c3cc(F)ccc3O)[nH]n2)cc1OC	none | tim10-1 conf inactive
C=CCNC(=O)/C(C#N)=C/c1ccccc1[N+](=O)[O-]	tim10-1 inh 46, tim23-1 inh 56, TIM10 inh 50 | tim10-1 conf 48 | TIM10 conf inactive | tim23-1 confirm 46
O=C(Cc1ccc(Br)cc1)c1ccc(O)cc1O	tim10-1 inh 58, tim23-1 inh 63, TIM10 inh 61 | tim10-1 conf 66 | TIM10 conf 57 | tim23-1 confirm 53
CC(=O)N(C(C)=O)N1C(=O)/C(=C/c2ccc(Cl)cc2)SC1=S	tim10-1 inh 64, tim23-1 inh 75, TIM10 inh 57 | tim10-1 conf 58 | TIM10 conf 80 | tim23-1 confirm 39
Cn1c(/C=C/c2cccc(Br)c2)nc2ccccc2c1=O	tim10-1 inh 57, tim23-1 inh 63 | tim10-1 conf 55 | tim23-1 confirm 59
CC(NC(=O)c1cccc(S(=O)(=O)N(C)c2ccccc2)c1)c1cccnc1 (stereo unspecified)	none
Cc1ccc(C(=O)/C=C/c2c[nH]c3ccccc23)cc1	tim10-1 inh 44, tim23-1 inh 80 | tim10-1 conf inactive | tim23-1 confirm 44
Cc1ccc(NC(=O)CSC(N)=O)cc1Cl	none
O=C(CN1CCN(c2ccc(Cl)cc2)CC1)Nc1cccc(F)c1	none
N#C/C(=C\c1cc2c(cc1Br)OCO2)C(=O)NCC1CCCO1 (stereo unspecified)	tim10-1 inh 67, tim23-1 inh 87, TIM10 inh 65 | tim10-1 conf 67 | TIM10 conf 72 | tim23-1 confirm 78
CCc1nc2c(OCc3cccc(Cl)c3)cccn2c1N(C)C(=O)C1CC1	none (no result: tim10-1 inh, Mdm2 MdmX PPI, tim23-1 inh, TIM10 inh)
CCOC(=O)[C@]12CCC=C1N(Cc1cccc3ccccc13)C(=O)[C@H](CC(=O)NCCCN1CCCC1=O)C2	none (no result: tim10-1 inh, Mdm2 MdmX PPI, tim23-1 inh, TIM10 inh)
CCc1cccc(CC)c1NC(=O)/C(C#N)=C/c1ccccc1C(F)(F)F	tim10-1 inh 41, tim23-1 inh 55, TIM10 inh 57 | tim10-1 conf inactive | TIM10 conf inactive | tim23-1 confirm 42
Cc1ccc(Nc2nc(=O)c3cccnc3s2)c(Br)c1	tim10-1 inh 47, tim23-1 inh 51 | tim10-1 conf 36 | tim23-1 confirm 50
Cc1c(C#N)c(N=CN(C)C)c(C(=O)c2ccc(Br)cc2)n1-c1ccccc1	tim10-1 inh 41, tim23-1 inh 56, TIM10 inh 42 | tim10-1 conf inactive | TIM10 conf inactive | tim23-1 confirm inactive
O=C(NCCNC(=O)c1cc(OCC(F)(F)F)ccc1OCC(F)(F)F)Nc1ccc(Cl)cc1	none (no result: MPTP inh)
CCSc1nnc(NC(=O)CN2C(=O)C3CC=CCC3C2=O)s1 (stereo unspecified)	none
CCCCNC(=O)c1cccc(S(=O)(=O)N2CC3(C)CC2CC(C)(C)C3)c1 (stereo unspecified)	tim10-1 inh 50, tim23-1 inh 59 | tim10-1 conf 48 | tim23-1 confirm 54
Cc1nc(NC(=O)c2ccccc2)sc1-c1csc(Nc2cccc(Cl)c2)n1	none (no result: MPTP inh)
Cc1ccc(Nc2nc(C)c(CCC(C)C)c(=O)[nH]2)cc1	none
CCc1nc(N2CCN(C(=O)c3ccco3)CC2)c2c3c(sc2n1)CCCC3	none
Clc1ccc(CSc2nccn2Cc2ccccc2)cc1	tim10-1 inh 48, tim23-1 inh 51, TIM10 inh 60 | tim10-1 conf 44 | TIM10 conf 44 | tim23-1 confirm 54
CN1OC[C@@H]2CN(Cc3cc(Cl)cc(Cl)c3)[C@H](c3cccc(-c4ccccc4)c3)C[C@@H]21	none (no result: tim10-1 inh, Mdm2 MdmX PPI, tim23-1 inh, TIM10 inh)
CCCCN1C(=O)C(CC(=O)NCCc2ccccn2)CC(C(=O)N(C(C)C)C(C)C)=C1C (stereo unspecified)	none (no result: tim10-1 inh, Mdm2 MdmX PPI, tim23-1 inh, TIM10 inh)
O=[N+]([O-])c1cncc([N+](=O)[O-])c1Nc1ccccc1Cl	tim10-1 inh 51, tim23-1 inh 57 | tim10-1 conf 43 | tim23-1 confirm 69

Source: PubChem
